# Test results as given in publication PMC4336329 (PLoS ONE, 2015).
# In all, about 310,000 compounds went through this assay and about 14,000 (4.5%) showed an effect of 50% or more. Effects have a minus sign here. Only a selection was taken, and strong results are over-represented in it overall.
# Target: human ether-à-go-go-related gene (hERG) potassium channel (human, UniProt Q12809)
# Assay: primary screen, population patch clamp on CHO cells stably expressing hERG; higher = less effect of the substance
# 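Also: peak tail current of the secondary pulse compared with the same well before compound.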
# human ether-à-go-go-related gene (hERG) potassium channel, sequence (Q12809 whole entry, looked up): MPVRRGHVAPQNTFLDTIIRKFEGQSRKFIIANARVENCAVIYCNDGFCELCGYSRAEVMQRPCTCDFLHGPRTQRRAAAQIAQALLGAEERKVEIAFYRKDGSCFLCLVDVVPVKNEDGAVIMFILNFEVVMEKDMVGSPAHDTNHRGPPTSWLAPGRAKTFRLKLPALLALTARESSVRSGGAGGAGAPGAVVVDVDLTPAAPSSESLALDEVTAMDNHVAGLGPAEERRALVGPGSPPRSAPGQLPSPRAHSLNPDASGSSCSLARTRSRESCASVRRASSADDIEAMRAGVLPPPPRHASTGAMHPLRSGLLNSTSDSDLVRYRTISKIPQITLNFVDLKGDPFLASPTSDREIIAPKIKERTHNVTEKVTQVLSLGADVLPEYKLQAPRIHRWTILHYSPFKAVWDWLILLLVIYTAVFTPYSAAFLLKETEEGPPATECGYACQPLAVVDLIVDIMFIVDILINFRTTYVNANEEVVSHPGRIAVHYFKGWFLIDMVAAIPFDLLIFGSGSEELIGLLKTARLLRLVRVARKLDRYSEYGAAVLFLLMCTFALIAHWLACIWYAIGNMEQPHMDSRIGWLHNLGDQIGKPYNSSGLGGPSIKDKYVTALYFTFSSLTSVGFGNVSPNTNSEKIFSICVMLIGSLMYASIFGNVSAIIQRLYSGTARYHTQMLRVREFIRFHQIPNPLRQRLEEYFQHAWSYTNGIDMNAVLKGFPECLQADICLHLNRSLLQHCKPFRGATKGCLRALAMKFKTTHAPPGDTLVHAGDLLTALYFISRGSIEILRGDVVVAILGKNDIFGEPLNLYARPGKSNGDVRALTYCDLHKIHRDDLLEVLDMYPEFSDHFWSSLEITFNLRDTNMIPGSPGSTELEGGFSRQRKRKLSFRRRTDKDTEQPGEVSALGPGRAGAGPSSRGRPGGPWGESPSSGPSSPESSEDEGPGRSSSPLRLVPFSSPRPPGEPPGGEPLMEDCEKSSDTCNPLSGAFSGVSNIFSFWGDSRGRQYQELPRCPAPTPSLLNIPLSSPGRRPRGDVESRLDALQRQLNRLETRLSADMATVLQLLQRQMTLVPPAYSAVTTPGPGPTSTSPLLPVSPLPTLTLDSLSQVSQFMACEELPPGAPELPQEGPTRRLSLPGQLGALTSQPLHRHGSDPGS
row,Compound,"hERG current change (%, negative = inhibition) at 10uM [%]"
1,O=C(COc1ccccc1Cl)Nc1ccc(S(=O)(=O)N2CCOCC2)cc1,15.4
2,COC(=O)CN1C(c2ccccc2)=Nc2ccc(Cl)cc2C1c1ccccc1 (stereo not drawn),-66.4
3,COc1ccc2cc1Oc1ccc(cc1)CC1c3c(cc(OC)c4c3Oc3cc5c(cc3O4)CCNC5C2)CCN1C (stereo not drawn),0.681
4,COc1cccc(C(=O)C2CCCN(Cc3ccc(OC)c(Cn4cncn4)c3)C2)c1 (stereo not drawn),-58.6
5,COc1ccc(C2C(C(=O)Nc3ccc(OC)c(OC)c3)c3ccccc3C(=O)N2C)cc1 (stereo not drawn),27.7
6,OC(CNCc1ccccn1)c1ccccc1 (stereo not drawn),-3.94
7,CC1=CC(c2ccc(Cl)cc2)n2nc(NS(=O)(=O)c3ccc(C)cc3)nc2N1 (stereo not drawn),-19.7
8,Cc1cc(C(=O)CSc2nc(N)cc(N)n2)c(C)n1CCc1ccc(F)cc1,-13.9
9,O=S(=O)(Nc1ccc2c(c1)OCO2)c1ccc(Br)s1,-18.1
10,CN1CCN(C(=S)NCCc2ccccc2)CC1.O=C(O)C(=O)O,-14.5
11,Cc1cc(=O)oc2cc(OCC(=O)N3CCN(C(=O)C4COc5ccccc5O4)CC3)ccc12 (stereo not drawn),-53.6
12,COc1ccc(C2/C=C\CN(C(=O)C3CCCCC3)CC(=O)N2Cc2ccc(F)cc2)cc1 (stereo not drawn),-10.1
13,O=C(Nc1cc([N+](=O)[O-])ccc1N1CCCC1)c1ccccc1,-33.3
14,CCN(CCCNC(=O)c1[nH]c(C)c(C(C)=O)c1C)c1cccc(C)c1,-18.2
15,Cc1cc(C)c(C)c(S(=O)(=O)NCCCN2CCOCC2)c1C,13.6
16,Cn1c(=O)n(C)c2cc([N+](=O)[O-])c(N3CCN(C(=O)c4ccccc4)CC3)cc21,-36.1
17,CCc1cc2c(NCCC(=O)O)ncnc2s1,4.76
18,CCCOP(=O)(c1ccc(N(C)C)cc1)C(O)c1ccc(Cl)cc1Cl (stereo not drawn),-54.9
19,CCCCCOc1ccc(NC(=O)C(=O)NCCCn2ccnc2)cc1,2

row,Compound,"hERG current change (%, negative = inhibition) at 10uM [%]"
1,COc1ccc(N(CC(=O)NCc2ccc(Cl)cc2)S(=O)(=O)c2c(C)noc2C)cc1,15.1
2,c1ccc(-c2csc3nnc(SCc4ccc5c(c4)OCO5)n23)cc1,-71.4
3,Cc1ccc(C(=O)N2CCN(c3cccc(Cl)c3)CC2)cc1C,-13.4
4,CN(C)CCCN(C(=O)c1cc(-c2cccs2)nc2ccccc12)c1nc2ccc(F)cc2s1.Cl,5.59
5,COC(=O)c1cccc(S(=O)(=O)N2CCC(NC(=O)NC34CC5CC(CC(C5)C3)C4)CC2)c1,4.44
6,CCCCc1cc(=O)oc2cc(C)cc(OCC(=O)NCc3ccccn3)c12,-56.4
7,CCCOc1ccc(C(=O)ON=C2CCN(C)CC2)cc1.Cl,-9.07
8,COc1cccc(-c2nnc(SCC(=O)NCc3ccc4c(c3)OCO4)n2Cc2ccco2)c1,-49.7
9,COc1ccc(N2CCN(c3ncnc4scc(-c5ccc(F)cc5)c34)CC2)cc1,-0.492
10,COc1ccc(C(c2sc3nc(C)nn3c2O)N2CCC3(CC2)OCCO3)cc1 (stereo not drawn),-2.74
11,N#CC1=C(N)Oc2n[nH]c(-c3cccs3)c2C1C1CCCCC1 (stereo not drawn),8.73
12,CCC(Sc1nc2ccccc2c(=O)n1CCN1CCOCC1)C(=O)NCc1cccnc1 (stereo not drawn),-37
13,O=P(O)(O)CCP(=O)(c1ccccc1)c1ccccc1,9.46
14,Cc1nn(-c2ccc(Cl)cc2)c2[nH]c(=O)c(CNCc3ccc4c(c3)OCO4)cc12,-70
15,CCOc1ccc(NC(=O)Cn2nc(C(N)=O)c3ccccc3c2=O)cc1S(=O)(=O)N1CCCC1,0.537
16,CCCCN(C)CCCNC(=O)c1cc(-c2cccnc2)nc2ccccc12,-60.1
17,COc1ccc(S(=O)(=O)N2CCCC2C(=O)Nc2ccc(C)cc2)cc1 (stereo not drawn),-15.3
18,O=C(NCCN1CCOCC1)/C(=C\c1ccc(F)cc1)NC(=O)c1ccccc1,-62.3
19,O=C(Cc1ccccc1F)NC1CCCN(Cc2ccc(Cl)cc2)C1 (stereo not drawn),-33.7

row,Compound,"hERG current change (%, negative = inhibition) at 10uM [%]"
1,Cc1nn(C)c(NC(=O)c2ccc(Cl)cc2Cl)c1Br,-11.4
2,COc1ccccc1OCC(O)Cn1nc(C)cc1C (stereo not drawn),9.76
3,CC1CCN(CCc2nc3cc(NS(=O)(=O)c4ccccc4)ccc3n2C)CC1,-65.5
4,Cc1ccc(OCc2nnc(SCC(=O)c3ccccc3)n2-c2ccccc2)cc1,1.75
5,Cc1cccn2c(NCc3ccc4c(c3)OCO4)c(-c3ccc(O)cc3)nc12,-22.6
6,CCCOc1ccccc1C1NC(=O)NC(C)=C1C(=O)OCc1ccccc1 (stereo not drawn),6.23
7,COc1ccc(C(=O)COC(=O)CCc2ccccc2)cc1,-11.4
8,O=C(CSc1nnc2scc(-c3ccccc3)n12)N1CCN(Cc2ccccc2)CC1,-41.8
9,Cc1ccc(S(=O)(=O)N2CCCCC2CCNC(=O)C(=O)NCC2CCCO2)cc1 (stereo not drawn),-23.6
10,CCCCCn1c(=O)c(C(=O)Nc2cccc(C)c2)c(O)c2ccccc21,20.7
11,O=C(Nc1cccc2ccccc12)/C(=C/c1cccc([N+](=O)[O-])c1)NC(=O)c1cccs1,-67.7
12,Nc1nc(CSCc2ccccc2)nc(N2CCOCC2)n1,-10.2
13,Cl.c1ccc(CSCc2cn3ccccc3n2)cc1,2.98
14,CC(=O)c1c(C)[nH]c(C(=O)Nc2ccc(Cl)cc2)c1C,-9.14
15,COc1ccccc1/C=C/C(=O)N1CCC(c2ccccc2)C1 (stereo not drawn),-4.29
16,Cc1ccc(NC(=S)NC2CCCC2)cc1C,14.8
17,CCOC(=O)C1=C(COC(=O)CCOc2cc(C)ccc2C)NC(=O)NC1C (stereo not drawn),-26.5
18,COc1ccc(CCNc2ncnc3c2nnn3Cc2ccccc2)cc1,13
19,Cn1c(CNc2nc3ccccc3n2CCN2CCCCC2)nc2ccccc21,-65
